# Measurements published in PubChem BioAssay AID1259343 (VanderVen Lab, College of Veterinary Medicine, Cornell …, 2017).
# The campaign covered roughly 6,200 compounds. About 2,900 (47%) were called active. Cut-off read from the data, not from the text of the source: active = inhibition above about 50%; inactive = the rest. The set was probably picked from earlier hits. Some of the results follow.
# Experiment: Mycobacterium tuberculosis growth inhibition, primary screen (AID 1259343)
# Settings: inhibition: at 10 µM, active compounds read high; outcome: 10 uM
row,SMILES,inhibition
1,CN(Cc1ccc(Cl)cc1Cl)C(=O)C1CCN(c2ccccc2[N+](=O)[O-])CC1,45% (inactive)
2,Cc1ccc(OCCCn2cnc3ccccc32)cc1,36% (inactive)
3,CCCc1cc(=O)[nH]c(-n2nc(C)cc2NC(=O)c2ccccc2)n1,101% (active)
4,N#Cc1cccc(NC(=O)NCc2cc(F)cc(F)c2)c1,-9.78% (inactive)
5,CC(C)(C)c1cc2nc(C(=O)O)cc(-c3cccc(C(F)(F)F)c3)n2n1,43.3% (inactive)
6,N#Cc1cccc(NC(=O)C2C3CC4CC(C3)CC2C4)c1 (stereo unspecified),28.5% (inactive)
7,Cc1nc(C)c(-c2ccc(SCc3c(F)cccc3Cl)nn2)s1,69.8% (active)
8,COc1ccc(C2=NOC(c3ccc(C)cc3)C2)cc1 (stereo unspecified),22.2% (inactive)
9,O=S(=O)(Nc1ccc(F)c(Cl)c1)c1ccc(Cl)cc1F,66.8% (active)
10,c1ccc(N=c2scc(-c3ccccc3)n2CC2CCCO2)cc1 (stereo unspecified),20.4% (inactive)
11,COc1ccc(C(C)NC(=O)Cc2ccccc2Cl)cc1F (stereo unspecified),74.1% (active)
12,O=C(c1ccc2nonc2c1)N1CCCC2(CCCc3ccccc32)C1 (stereo unspecified),23.2% (inactive)
13,CCCC(CCC)C(=O)Nc1cc(-c2cccs2)nn1-c1nc(C)cc(=O)[nH]1,99% (active)
14,CCCCCCCSc1nnc2[nH]c(=O)cc(N)n12,inactive
15,OCc1ccc(-c2ccc(-c3ccc(CO)s3)o2)s1,48.6% (inactive)
16,Cc1ccc(OCCN(C)Cc2nc(COc3ccccc3)no2)cc1,80% (active)
17,O=C(CS(=O)CCOc1cccc(Br)c1)NCC1CCCCC1 (stereo unspecified),12.5% (inactive)
18,CN(NC(=O)CC(=O)NN(C)C(=S)c1ccccc1)C(=S)c1ccccc1,102% (active)
19,Cc1cc(NC(=O)CON=C2CCN(C(=O)C3CC3)CC2)ccc1Br,92.3% (active)
20,Cc1[nH]c(=S)sc1CC(=O)Nc1cccc(OCc2ccc(F)cc2)c1,38.9% (inactive)
21,Cc1ccc(-c2cc(C(=O)N3CCCC3C3CCCC3)n[nH]2)s1 (stereo unspecified),31.1% (inactive)
22,CC(C)c1nc(CS(=O)(=O)c2nc3cc(Cl)ccc3s2)no1,64.2% (active)
23,O=C(c1ccc(Cl)cc1)C1CCCN(Cc2cccc3cnccc23)C1 (stereo unspecified),-4.04% (inactive)
24,Cc1nc(Cl)cc(NC(C)c2ccc(Cl)c(Cl)c2)n1 (stereo unspecified),6.72% (inactive)
25,O=C(Cc1cc(-c2ccc3c(c2)OCO3)on1)NCc1cccs1,90.9% (active)
26,CCCc1cc(=O)[nH]c(-n2nc(C)cc2NC(=O)c2ccc3ccccc3c2)n1,102% (active)

row,SMILES,inhibition
1,O=C(O)c1cc(Oc2ccc([N+](=O)[O-])cc2)cc(Oc2ccc([N+](=O)[O-])cc2)c1,60.2% (active)
2,CC(C)N1CCN(Cc2ccc(C#CC(C)(C)O)s2)CC1CCO (stereo unspecified),77.8% (active)
3,Cc1ccc(OCC(=O)NC2CCCC(C)C2C)cc1 (stereo unspecified),60% (active)
4,CC(NC(=O)c1ccc(C(F)(F)F)cc1)c1ccco1 (stereo unspecified),62.5% (active)
5,O=C(Nc1cc(C(F)(F)F)no1)c1ccc(Cl)cc1F,97.8% (active)
6,Cc1cc(NC(=O)C23CC4CC(CC(C4)C2)C3)n(-c2nc(C)c(C)c(=O)[nH]2)n1,14.6% (inactive)
7,Nc1ccc2oc(=O)ccc2c1,77.1% (active)
8,N=C1c2ccccc2CN1c1ccc(OC(F)(F)C(F)F)cc1,64.2% (active)
9,Cc1ccc(NC(=O)c2csc(NS(=O)(=O)c3cccs3)n2)cc1F,28.6% (inactive)
10,Cn1nc([N+](=O)[O-])nc1Oc1ccc(Br)cc1,68.9% (active)
11,OC1(C2(O)CC(c3ccccc3)NO2)CCCCC1 (stereo unspecified),27.1% (inactive)
12,CC(NCc1cn(C)nc1-c1ccc(Oc2ccccc2)cc1)c1ccccc1 (stereo unspecified),70.8% (active)
13,O=C(NCCc1ccc(F)cc1)c1ccc(-c2ccc3c(c2)OCO3)s1,66.8% (active)
14,O=C(Nc1ccc2scnc2c1)C1CC(=O)N(CC2CC2)C1 (stereo unspecified),34.9% (inactive)
15,N#Cc1ccc(NS(=O)(=O)c2ccc(F)cc2)cc1,77.8% (active)
16,Cc1cccc2c(=O)n(CC(=O)NCCc3cccc(F)c3)cnc12,25.4% (inactive)
17,COc1cc(N(C)CCC(O)c2ccccc2)ncn1 (stereo unspecified),-15.6% (inactive)
18,O=C(CCC1CCCCC1)Nc1ccc(-n2cccn2)cc1,37.5% (inactive)
19,Clc1ccccc1CSc1ncnc2c1nnn2Cc1ccccc1,-14.6% (inactive)
20,Fc1ccc(C2=NN3C(C2)c2ccccc2OC3c2ccncc2)cc1 (stereo unspecified),14% (inactive)
21,O=C(CCNc1ccc(Cc2ccncc2)cc1)c1ccc2c(c1)OCO2,84.6% (active)
22,c1ccc(-c2nc3cc4ccccc4cc3[nH]2)nc1,17.5% (inactive)
23,CCCCOc1ccc(NC(=O)CC2CCCC2)cn1,99.4% (active)
24,CC(C)c1nc(Cn2ccnc2-c2ccc(C3CCCCO3)s2)no1 (stereo unspecified),-7.76% (inactive)
25,CCc1cc(=O)[nH]c(-n2nc(C)cc2NC(=O)C2CC(=O)N(c3ccccc3)C2)n1 (stereo unspecified),101% (active)
